Test results: PubChem BioAssay (NCATS)
Records with an inconclusive call do not appear. The source made the active and inactive calls. The call rests on the fitted dose curve; in most records, active means well fitted curve in the direction sought with a large enough effect; inconclusive means small, poorly fitted or top-dose-only effect, or another doubt; inactive means no such curve, though single readings can be large; an effect the other way counts as inactive or inconclusive.

Columns and labels:
[1] = target: Phospholipid hydroperoxide glutathione peroxidase GPX4 (Homo sapiens) (UniProt P36969); experiment: Primary qHTS Assay for Inhibitors of Recombinant Selenoprotein Glutathione Peroxidase 4 (GPX4) (AID 1845192); settings: recombinant GPX4, GR-coupled NADPH fluorescence, 15 min; series mostly up to 50 µM; further: nearly all actives have a fitted effect of over 65% in size
Summary of the method: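 GR-coupled readout: 100 nM GR, 1 mM GSH, 0.5 mM NADPH; NADPH fluorescence (ex 340/em 450 nm) read at t=0 and after 15 min RT. GPX4 200 nM, preincubated 30 min with compound; substrate 0.5 mM CHP.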

[2] = target: Luciferin 4-monooxygenase (Photinus pyralis) (UniProt P08659); experiment: Primary firefly luciferase (FLuc) qHTS assay for identification of artifact compounds. (AID 1845220); settings: purified firefly luciferase, luminescence, 5 min; series mostly up to 54.1 µM; further: nearly all actives have a fitted effect of over 60% in size
Summary of the method: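 In this counter-screen for luciferase artifacts, test compounds met substrate (10 uM each luciferin and ATP) before 10 nM enzyme started the reaction. Light output was measured 5 min later.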

[3] = Primary fluorescence-based thiol-reactive (MSTI) qHTS assay for identification of artifact compounds. (AID 1845221); settings: MSTI thiol-reactivity probe, 1 h; series mostly up to 53.8 µM; further: nearly all actives have a fitted effect of over 65% in size; further: potency means the concentration at half of the fitted maximal effect
Summary of the method: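 A multi-concentration qHTS design tested compounds against 4 uM MSTI, pH 7.4 phosphate-buffered saline. Plates were protected from light for 1 h at room temperature before imaging fluorescence.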

[4] = system: Nanoluciferase (engineered Oplophorus gracilirostris luciferase); experiment: Primary Nanoluciferase (NLuc) qHTS assay for identification of artifact compounds. (AID 1845222); settings: NLuc-conditioned medium, Nano-Glo luminescence, 5 min; series mostly up to 54.1 µM;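 further: NLuc secreted into diluted conditioned medium of S16 cells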
Summary of the method: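 Using secreted nanoluciferase in S16 culture medium (0.22 um filtered, 1:55 dilution), compounds were preincubated 15 min at RT. Signal was generated with Nano-Glo reagent (1:100) over 5 min.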

[5] = Primary redox qHTS assay for identification of artifact compounds. (AID 1845223); settings: Amplex Red/HRP redox cycling with DTT, fluorescence; series mostly up to 53.8 µM
Summary of the method: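 Amplex Red (25 uM) and HRP (250 mU/mL) in HBSS, with compounds for 15 min, then 250 uM DTT for 30 min, room temperature, dark. Fluorescence 525/598 nm read; normalized to DMSO and 10 uM DA3003; Hill fit.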

Measured: Potency

Phospholipid hydroperoxide glutathione peroxidase GPX4 (Homo sapiens), sequence (P36969 whole entry, looked up): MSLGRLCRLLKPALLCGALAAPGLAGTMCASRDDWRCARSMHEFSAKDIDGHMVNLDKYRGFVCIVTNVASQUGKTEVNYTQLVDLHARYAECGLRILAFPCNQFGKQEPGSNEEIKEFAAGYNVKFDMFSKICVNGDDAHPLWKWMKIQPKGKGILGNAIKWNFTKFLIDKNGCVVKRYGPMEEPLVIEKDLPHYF

CC1=CC2/C=C(\C)CC[C@@H](O)[C@@H](O)[C@@H]3O[C@@H]3C(=O)[C@]23C(=O)N[C@@H](CC(C)C)[C@@H]3[C@@H]1C (stereo not given in full)
inactive: [1] | [2] | [3] | [4] | [5]

CC(C)c1nnc(-c2ccc(-c3ccccc3)nc2)n1-c1cccc2nonc12
inactive: [1] | [2] | [3] | [4] | [5]

C=C1C(=O)OC2CC3(C)C(CC12)C(C)=CC(O)C3OC(C)=O (stereo not given)
active: [3] 5.85 µM
inactive: [1] | [2] | [4] | [5]

COc1c2c(c(C)c3c1C(=O)OC3)O[C@@]1(C)CC(O)C(C(C)(C)O)[C@](C)(CCC(=O)O)[C@H]1C2 (stereo not given in full)
inactive: [1] | [2] | [3] | [4] | [5]

CCC(CC)C(=O)Nc1sc2c(c1C#N)CCC(C(C)(C)CC)C2 (stereo not given)
inactive: [1] | [2] | [3] | [4] | [5]

Cc1cc(N2CCN([C@@H]3CN[C@H](C(=O)N4CCSC4)C3)CC2)n(-c2ccccc2)n1
inactive: [1] | [2] | [3] | [4] | [5]

CC1CCC2(C(=O)O)CCC3(C)C(=CCC4C5(C)CCC(OC(=O)/C=C/c6ccccc6)C(C)(C)C5CCC43C)C2C1C (stereo not given)
inactive: [1] | [2] | [3] | [4] | [5]

C/C(=C\C=C\C(C)C1CCC2(C)C3CCC4C(C)(C)C(=O)CCC45CC35CCC12C)C(=O)O (stereo not given)
inactive: [1] | [2] | [3] | [4] | [5]

CC1(C)C2CC(OC3OC(COC4OCC(O)(CO)C4O)C(O)C(O)C3O)C1(C)CC2O (stereo not given)
inactive: [1] | [2] | [3] | [4] | [5]
